Test results taken from PubChem BioAssay.
Activity calls are given as the source filed them.

How the values were obtained:
[1] = system: PRMT1 (protein arginine N-methyltransferase 1); assay: PRMT1 binders on small-molecule microarrays, primary screen, biochemical, small-molecule microarray, 635 nm fluorescence (AID 1088); details: small-molecule microarray binding, higher = more signal;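 also: binding of Prmt1 protein to compounds spotted on small-molecule microarray slides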
[2] = yeast growth modulation, basal conditions, primary screen, YJM789 clinical isolate, OD600, 24 h (AID 1089);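 also: growth of clinical yeast isolate S. cerevisiae YJM 789 seeded 1000 cells per well; test concentration not given here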; details: S. cerevisiae YJM789 growth, higher = more signal, called active from +8 up or from −8 down
[3] = fission yeast growth modulation, primary screen, strain 972, OD600, 24 h, no modulator (AID 1090);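 also: basal condition with compound alone and no growth modifier present; test concentration not given here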; details: S. pombe 972 growth, higher = more signal, called active from +8 up or from −8 down
[4] = S. cerevisiae growth modulation with rapamycin, primary screen, strain BY4716, OD600, 96 h (AID 1091); details: higher = more signal, called active from +8 up or from −8 down; also: test concentration not given here
[5] = target: Torsin-1A-interacting protein 2 (Homo sapiens) (UniProt Q8NFQ8); assay: LULL1 binders on small-molecule microarray, primary screen, cell lysate, human LULL1 lysate, 635/667 nm fluorescence (AID 1092); details: hLULL1 lysate binding, 635 nm fluorescence, higher = more signal;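 also: probe is lysate of COS7 cells overexpressing human LULL1; score merges per-feature 667 nm fluorescence with signal-to-noise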
[6] = E. coli growth modulation, two-sided OD650, primary screen, E. coli filamentation project, strain DRC41, 24 h (AID 1093); details: OD650, 24 h, higher = more signal, called active from +8 up or from −8 down;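 also: MC1000 strain lacking acrAB efflux and sulA so SOS filamentation is blocked; test concentration not given here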
[7] = small-molecule microarray binders of probe aLefty2, primary screen, biochemical, biotinylated probe, 635/667 nm fluorescence (AID 1094); details: higher = more signal;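 also: score merges spot fluorescence near 667 nm with spot signal-to-noise ratio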
[8] = system: Noggin (protein binding on small-molecule microarray); assay: Noggin binders on small-molecule microarray, primary screen, biochemical, 635/667 nm fluorescence (AID 1095); details: 635 nm fluorescence, higher = more signal;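 also: score merges 667 nm feature fluorescence with signal to noise over triplicate slides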
[9] = target: Neurogenic locus notch homolog protein 3 (Homo sapiens) (UniProt Q9UM47); assay: NOTCH3 binders on small-molecule microarray, primary screen, biochemical, 635/667 nm fluorescence (AID 1096); details: NOTCH3 binding, 635 nm fluorescence, higher = more signal
[10] = small-molecule microarray binders of probe aEGFR, primary screen, biochemical, biotinylated probe, 635/667 nm fluorescence (AID 1097); details: higher = more signal;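 also: probe is a biotinylated anti-EGFR antibody binding compounds printed on slides; score combines fluorescence near 667 nm and signal to noise of each spot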
[11] = system: Plasmodium falciparum Sir2 (PF13_0152, Sir2A); assay: pfSir2 binders on small-molecule microarrays, primary screen, biochemical, small-molecule microarray, 635 nm fluorescence (AID 1098); details: small-molecule microarray binding, fluorescence 635 nm; higher = more signal;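 also: score merges spot fluorescence intensity with its signal-to-noise ratio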
[12] = small-molecule microarray binders of probe aDKK1, primary screen, biochemical, biotinylated probe, 635/667 nm fluorescence (AID 1099); details: higher = more signal;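 also: score merges 667nm spot fluorescence with signal to noise across triplicate slides; reference of the scale not given here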
[13] = small-molecule microarray binders of probe aCHRDL2, primary screen, biochemical, biotinylated probe, 635/667 nm fluorescence (AID 1100); details: higher = more signal
[14] = splicing luciferase reporter signal modulators, primary screen, spliceosome inhibition project, cell-based, HEK293, splice +/- reporter (AID 1101); details: luminescence, 24 h, higher = more signal, called active from +8 up or from −8 down;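 also: HEK293 cells carrying a splicing-competent luciferase reporter gene; test concentration not given here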
[15] = target: Fibroblast growth factor 10 (Homo sapiens) (UniProt O15520); assay: FGF10 binders on small-molecule microarrays, primary screen, biochemical, small-molecule microarray, 635 nm fluorescence (AID 1102); details: FGF10 binding, fluorescence 635 nm, higher = more signal
[16] = system: glycogen synthase kinase-3 (GSK3A per assay name; protocol says GSK3B); assay: GSK3 binders on small-molecule microarrays, primary screen, biochemical, small-molecule microarray, 635 nm fluorescence, GSK3A (AID 1103); details: small-molecule microarray binding, fluorescence 635 nm; higher = more signal; also: the record names both GSK3A and GSK3B
[17] = target: Epidermal growth factor receptor (Homo sapiens) (UniProt P00533); assay: EGFR binders on small-molecule microarrays, primary screen, biochemical, small-molecule microarray, 635 nm fluorescence (AID 1104); details: EGFR binding, higher = more signal;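 also: score merges 667 nm emission intensity with spot signal to noise over triplicate slides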
[18] = target: Follistatin-related protein 3 (Homo sapiens) (UniProt O95633); assay: FSTL3 binders on small-molecule microarrays, primary screen, biochemical, small-molecule microarray, 635 nm fluorescence (AID 1105); details: FSTL3 binding, higher = more signal;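 also: score merges emission near 667 nm and signal to noise per printed spot across three slides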
[19] = target: Dickkopf-related protein 1 (Homo sapiens) (UniProt O94907); assay: DKK1 binders on small-molecule microarrays, primary screen, biochemical, small-molecule microarray, 635 nm fluorescence scan (AID 1106); details: DKK1 binding, higher = more signal;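 also: score merges emission near 667 nm with signal to noise over three replicate slides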
[20] = system: Inhibin beta A chain (activin A); assay: INHBA (activin A) binders on microarrays, primary screen, biochemical, small-molecule microarray, 635 nm fluorescence scan (AID 1107); details: small-molecule microarray binding, higher = more signal;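 also: mouse activin A protein probed at 4.33 µg/mL on printed slides; score merges bound-protein fluorescence near 667 nm with spot signal-to-noise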

Chain of Epidermal growth factor receptor (Homo sapiens) (P00533 whole entry, looked up): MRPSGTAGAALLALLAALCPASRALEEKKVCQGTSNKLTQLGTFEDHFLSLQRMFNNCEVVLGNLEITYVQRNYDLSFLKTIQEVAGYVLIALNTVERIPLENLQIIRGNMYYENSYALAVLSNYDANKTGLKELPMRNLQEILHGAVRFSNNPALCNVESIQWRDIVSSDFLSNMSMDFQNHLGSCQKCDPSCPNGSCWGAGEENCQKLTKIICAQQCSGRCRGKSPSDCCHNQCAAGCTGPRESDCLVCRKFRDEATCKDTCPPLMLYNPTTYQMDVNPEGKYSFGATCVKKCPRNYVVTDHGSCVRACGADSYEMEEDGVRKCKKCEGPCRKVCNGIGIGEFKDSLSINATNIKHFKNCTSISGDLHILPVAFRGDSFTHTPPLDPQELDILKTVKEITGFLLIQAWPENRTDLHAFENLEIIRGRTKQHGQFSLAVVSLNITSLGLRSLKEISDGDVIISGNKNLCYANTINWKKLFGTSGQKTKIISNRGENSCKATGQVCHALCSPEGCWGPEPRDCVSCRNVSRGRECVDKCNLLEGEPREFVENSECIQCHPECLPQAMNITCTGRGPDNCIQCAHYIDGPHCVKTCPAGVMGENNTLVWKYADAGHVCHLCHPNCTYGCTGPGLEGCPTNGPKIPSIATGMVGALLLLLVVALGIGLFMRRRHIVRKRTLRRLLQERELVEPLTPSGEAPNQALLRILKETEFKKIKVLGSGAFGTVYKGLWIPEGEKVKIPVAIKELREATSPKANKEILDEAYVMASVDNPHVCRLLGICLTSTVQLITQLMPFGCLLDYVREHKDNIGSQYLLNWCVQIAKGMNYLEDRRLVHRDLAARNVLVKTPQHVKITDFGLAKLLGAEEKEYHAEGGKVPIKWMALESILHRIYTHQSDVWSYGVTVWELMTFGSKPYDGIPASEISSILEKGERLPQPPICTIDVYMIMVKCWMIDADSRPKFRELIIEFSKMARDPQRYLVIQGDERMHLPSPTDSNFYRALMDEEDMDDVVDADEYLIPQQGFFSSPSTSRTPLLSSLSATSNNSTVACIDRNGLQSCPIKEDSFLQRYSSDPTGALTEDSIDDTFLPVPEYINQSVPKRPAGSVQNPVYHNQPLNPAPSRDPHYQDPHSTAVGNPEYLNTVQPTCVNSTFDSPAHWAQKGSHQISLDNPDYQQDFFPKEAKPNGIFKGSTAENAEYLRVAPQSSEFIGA
Chain of Fibroblast growth factor 10 (Homo sapiens) (O15520 whole entry, looked up): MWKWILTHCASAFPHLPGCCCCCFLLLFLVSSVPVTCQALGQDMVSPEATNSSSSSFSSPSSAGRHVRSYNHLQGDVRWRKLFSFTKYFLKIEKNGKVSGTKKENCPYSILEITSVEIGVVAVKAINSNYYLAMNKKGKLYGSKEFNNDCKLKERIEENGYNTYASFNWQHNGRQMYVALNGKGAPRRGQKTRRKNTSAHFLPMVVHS
Chain of Torsin-1A-interacting protein 2 (Homo sapiens) (Q8NFQ8 whole entry, looked up): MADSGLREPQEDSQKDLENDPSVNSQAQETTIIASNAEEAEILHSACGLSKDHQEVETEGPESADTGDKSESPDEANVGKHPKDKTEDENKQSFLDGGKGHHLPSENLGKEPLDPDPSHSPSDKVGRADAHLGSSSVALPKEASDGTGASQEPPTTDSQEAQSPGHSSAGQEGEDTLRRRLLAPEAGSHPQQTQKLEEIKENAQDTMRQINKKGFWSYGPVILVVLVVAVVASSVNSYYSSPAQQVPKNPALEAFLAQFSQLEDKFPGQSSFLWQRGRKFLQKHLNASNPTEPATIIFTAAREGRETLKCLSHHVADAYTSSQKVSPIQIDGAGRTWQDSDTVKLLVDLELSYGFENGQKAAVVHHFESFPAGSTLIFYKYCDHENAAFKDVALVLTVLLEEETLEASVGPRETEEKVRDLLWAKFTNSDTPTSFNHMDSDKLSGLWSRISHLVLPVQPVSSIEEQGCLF
Chain of Dickkopf-related protein 1 (Homo sapiens) (O94907 whole entry, looked up): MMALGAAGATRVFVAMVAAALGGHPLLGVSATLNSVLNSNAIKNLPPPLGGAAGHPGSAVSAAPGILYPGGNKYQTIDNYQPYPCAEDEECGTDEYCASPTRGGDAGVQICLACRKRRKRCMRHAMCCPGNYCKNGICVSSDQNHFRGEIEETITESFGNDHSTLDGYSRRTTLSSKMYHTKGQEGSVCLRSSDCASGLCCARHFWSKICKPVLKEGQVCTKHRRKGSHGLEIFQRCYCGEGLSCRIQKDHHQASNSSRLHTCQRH
Chain of Follistatin-related protein 3 (Homo sapiens) (O95633 whole entry, looked up): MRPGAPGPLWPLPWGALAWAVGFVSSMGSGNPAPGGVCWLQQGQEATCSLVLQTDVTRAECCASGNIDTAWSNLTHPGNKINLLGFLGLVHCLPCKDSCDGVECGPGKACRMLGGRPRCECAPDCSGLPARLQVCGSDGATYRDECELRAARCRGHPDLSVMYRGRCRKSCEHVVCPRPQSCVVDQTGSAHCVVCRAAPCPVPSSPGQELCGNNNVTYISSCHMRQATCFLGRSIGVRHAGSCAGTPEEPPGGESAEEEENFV
Chain of Neurogenic locus notch homolog protein 3 (Homo sapiens) (Q9UM47 whole entry, looked up): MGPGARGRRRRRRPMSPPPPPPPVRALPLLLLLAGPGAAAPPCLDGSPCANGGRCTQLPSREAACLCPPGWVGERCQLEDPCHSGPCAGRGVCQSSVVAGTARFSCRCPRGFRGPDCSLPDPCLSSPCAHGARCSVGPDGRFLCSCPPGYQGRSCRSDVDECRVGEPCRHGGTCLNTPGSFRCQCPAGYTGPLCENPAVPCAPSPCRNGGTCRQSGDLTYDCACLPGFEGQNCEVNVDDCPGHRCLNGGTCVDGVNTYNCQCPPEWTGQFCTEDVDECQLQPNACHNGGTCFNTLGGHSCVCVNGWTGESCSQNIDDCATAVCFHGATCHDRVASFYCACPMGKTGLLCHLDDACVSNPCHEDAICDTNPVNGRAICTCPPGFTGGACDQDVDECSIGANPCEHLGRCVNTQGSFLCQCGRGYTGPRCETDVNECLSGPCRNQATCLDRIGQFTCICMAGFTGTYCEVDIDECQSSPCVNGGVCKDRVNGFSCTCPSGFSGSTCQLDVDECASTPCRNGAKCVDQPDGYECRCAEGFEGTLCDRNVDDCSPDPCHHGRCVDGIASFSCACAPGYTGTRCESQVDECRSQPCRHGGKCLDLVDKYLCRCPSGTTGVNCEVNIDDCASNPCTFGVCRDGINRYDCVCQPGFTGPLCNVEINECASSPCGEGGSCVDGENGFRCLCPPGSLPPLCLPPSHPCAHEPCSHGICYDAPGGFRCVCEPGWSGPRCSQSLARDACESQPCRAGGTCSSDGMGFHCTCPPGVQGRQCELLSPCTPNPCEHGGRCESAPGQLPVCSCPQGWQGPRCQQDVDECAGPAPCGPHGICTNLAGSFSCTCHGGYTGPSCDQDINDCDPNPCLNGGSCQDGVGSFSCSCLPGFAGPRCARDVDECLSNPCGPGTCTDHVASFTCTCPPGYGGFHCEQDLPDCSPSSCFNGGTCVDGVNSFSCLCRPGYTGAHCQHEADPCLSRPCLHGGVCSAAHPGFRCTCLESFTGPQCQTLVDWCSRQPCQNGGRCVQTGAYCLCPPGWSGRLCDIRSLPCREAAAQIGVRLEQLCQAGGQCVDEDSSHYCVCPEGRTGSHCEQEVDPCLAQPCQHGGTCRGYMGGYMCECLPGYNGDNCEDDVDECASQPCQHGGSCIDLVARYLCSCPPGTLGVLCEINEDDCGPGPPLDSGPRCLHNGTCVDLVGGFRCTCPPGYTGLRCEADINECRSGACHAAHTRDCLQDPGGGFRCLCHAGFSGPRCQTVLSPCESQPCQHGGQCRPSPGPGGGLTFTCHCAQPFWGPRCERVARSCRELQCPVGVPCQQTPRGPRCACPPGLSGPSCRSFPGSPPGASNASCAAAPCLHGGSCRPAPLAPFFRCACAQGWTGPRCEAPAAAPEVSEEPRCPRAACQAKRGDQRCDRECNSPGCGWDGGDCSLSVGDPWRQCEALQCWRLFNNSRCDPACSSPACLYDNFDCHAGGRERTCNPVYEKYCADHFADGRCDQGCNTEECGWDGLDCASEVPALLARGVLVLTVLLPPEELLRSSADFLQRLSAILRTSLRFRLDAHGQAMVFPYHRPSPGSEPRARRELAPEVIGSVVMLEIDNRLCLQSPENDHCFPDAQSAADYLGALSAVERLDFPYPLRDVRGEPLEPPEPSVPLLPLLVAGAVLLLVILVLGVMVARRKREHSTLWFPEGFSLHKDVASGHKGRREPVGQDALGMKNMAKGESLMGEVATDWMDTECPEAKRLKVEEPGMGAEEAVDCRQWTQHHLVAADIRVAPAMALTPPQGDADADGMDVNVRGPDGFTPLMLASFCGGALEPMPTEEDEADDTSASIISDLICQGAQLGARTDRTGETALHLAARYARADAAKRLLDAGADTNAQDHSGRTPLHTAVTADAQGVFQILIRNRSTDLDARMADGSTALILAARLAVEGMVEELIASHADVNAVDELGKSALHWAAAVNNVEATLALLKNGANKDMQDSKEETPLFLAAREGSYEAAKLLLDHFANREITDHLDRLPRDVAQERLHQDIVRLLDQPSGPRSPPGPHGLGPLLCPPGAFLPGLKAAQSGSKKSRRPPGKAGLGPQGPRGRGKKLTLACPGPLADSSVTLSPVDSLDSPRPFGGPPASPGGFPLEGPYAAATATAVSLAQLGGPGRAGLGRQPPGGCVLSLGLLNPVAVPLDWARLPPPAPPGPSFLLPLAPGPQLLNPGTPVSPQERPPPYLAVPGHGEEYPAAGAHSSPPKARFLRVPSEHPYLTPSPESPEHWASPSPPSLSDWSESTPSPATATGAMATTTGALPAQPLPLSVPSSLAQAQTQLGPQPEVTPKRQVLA

| Compound | composite z-score [1] | z-score [2] | z-score [3] | z-score [4] | composite z-score [5] | z-score [6] | composite z-score [7] | composite z-score [8] | composite z-score [9] | composite z-score [10] | composite z-score [11] | composite z-score [12] | composite z-score [13] | z-score [14] | composite z-score [15] | composite z-score [16] | composite z-score [17] | composite z-score [18] | composite z-score [19] | composite z-score [20] |
| --- | --- | --- | --- | --- | --- | --- | --- | --- | --- | --- | --- | --- | --- | --- | --- | --- | --- | --- | --- | --- |
| CC(C)CON=C1C[C@@H](O)[C@@H](O)[C@@H]2[C@@H]3C(=O)N(c4ccc(F)cc4F)C(=O)[C@@H]3CC[C@H]12 | 1.55 | -0.254 (inactive) | -0.59 (inactive) | -0.337 (inactive) | 1.63 | -0.385 (inactive) | -0.304 | 0.409 | 1.08 | -0.0512 | 0.256 | -0.212 | -0.509 | -0.972 (inactive) | 0.553 | 0.458 | 0.59 | 0.986 | 0.671 | -0.253 |
| O=C(NN=C1C[C@@H](O)[C@@H](O)[C@@H]2[C@@H]3C(=O)N(C4CCCCC4)C(=O)[C@@H]3CC[C@H]12)OCc1ccccc1 | -0.511 | 0.298 (inactive) | 0.267 (inactive) | 0.799 (inactive) | 0.352 | -0.0442 (inactive) | -0.0239 | -0.177 | -0.0963 | -0.0461 | 0.0222 | 0.691 | 1.07 | -0.177 (inactive) | 0.836 | 0.0816 | 0.554 | -0.483 | -0.504 | -0.0726 |
| CCOC(=O)[C@H](Cc1ccccc1)NC(=O)CCC1CC(OC(=O)NCc2cccc3ccccc23)CC2(CCCC(COC(=O)NCCC(C)C)O2)O1 (stereo not given in full) | -0.923 | -1.04 (inactive) | -0.0031 (inactive) | -1.36 (inactive) | 0.284 | -0.444 (inactive) | 0.0062 | 0.0111 | -0.435 | -0.128 | 0.12 | -0.295 | -0.206 | -1.74 (inactive) | 0.143 | -0.448 | -0.135 | 0.133 | -0.096 | 0.388 |
| CC(C)(C)N1C(=O)[C@H]2[C@H]3[C@H](O)[C@H](O)CC(=NOCc4ccccc4)[C@H]3CC[C@H]2C1=O | -0.201 | -0.612 (inactive) | -0.925 (inactive) | -0.22 (inactive) | 0.351 | 0.662 (inactive) | 0.439 | -0.616 | -0.288 | -0.125 | 0.0828 | 0.989 | 1.36 | 0.453 (inactive) | 0.0277 | -0.399 | -0.376 | -0.663 | -0.551 | 0.251 |
| COc1ccc(COC(=O)NN=C2C[C@@H](O)[C@@H](O)[C@@H]3[C@@H]4C(=O)N(C5CCCCC5)C(=O)[C@@H]4CC[C@H]23)cc1 | -0.416 | 0.494 (inactive) | 0.586 (inactive) | 0.818 (inactive) | 0.271 | -0.277 (inactive) | 0.432 | -0.752 | -1.19 | -0.242 | -0.378 | 1.07 | 1.47 | 1.3 (inactive) | -0.485 | -0.784 | -0.575 | -0.558 | -1.45 | 0.699 |
| CCOC(=O)[C@H](Cc1ccccc1)NC(=O)CCC1CC(OC(=O)NCCc2ccc(F)cc2)CC2(CCCC(COC(=O)NCCCN3CCCC3=O)O2)O1 (stereo not given in full) | 1.37 | -1.68 (inactive) | -0.574 (inactive) | 0.674 (inactive) | 2 | -0.806 (inactive) | -0.0986 | 0.373 | 1.14 | 0.006 | 0.844 | -0.257 | -0.802 | -1.79 (inactive) | 0.767 | 0.843 | 0.478 | 0.69 | 0.493 | -0.103 |
| COCOc1ccc(Br)cc1C(=O)[C@@H]1O[C@H]1c1cccc(OC)c1 | -0.0021 | -1.33 (inactive) | -6.67 (inactive) | -0.822 (inactive) | 0.497 | 1.58 (inactive) | -0.142 | 0.455 | 0.257 | -0.112 | 0.82 | -0.0616 | -0.0631 | -0.455 (inactive) | 0.152 | 0.117 | 0.284 | 0.16 | 0.219 | 0.849 |
| CC(=O)O[C@H]1C2=CO[C@H](C)[C@H]3[C@H]4C5=C([C@H](O)[C@H]6O[C@H]6C5=O)[C@H](OC4C)[C@@]23C(=O)[C@@H]2O[C@@H]21 (stereo not given in full) | 0.593 | 0.116 (inactive) | 0.197 (inactive) | 0.0253 (inactive) | 0.946 | -0.681 (inactive) | -0.299 | 0.433 | 0.392 | -0.0047 | 1.74 | -0.238 | -0.647 | -4.6 (inactive) | 0.916 | -0.0987 | -0.121 | 0.0068 | 0.538 | 0.528 |
| COC(=O)CC=C[C@@H](C)[C@@H](C=NO[C@@H](C)c1cn([C@H](CO)Cc2ccccc2)nn1)NS(=O)(=O)c1ccc(C)cc1 | 0.526 | -2.32 (inactive) | -1.2 (inactive) | -0.88 (inactive) | 0.112 | 0.122 (inactive) | -0.247 | 0.321 | 0.381 | -0.0398 | 1.18 | -0.0838 | -0.668 | -0.83 (inactive) | 0.582 | 0.252 | 0.519 | 0.449 | 0.47 | 0.408 |
| COc1cccc([C@H]2Oc3ccc(OC)cc3C(=NO[C@@H]3O[C@H](COC(C)=O)[C@@H](OC(C)=O)[C@H](OC(C)=O)[C@H]3OC(C)=O)[C@@H]2O)c1 | 0.102 | -1.07 (inactive) | 1.14 (inactive) | -0.239 (inactive) | -0.0867 | 0.373 (inactive) | -0.119 | 0.35 | 0.615 | 0.0009 | -0.531 | 0.0366 | -0.0882 | 0.598 (inactive) | 0.261 | -0.157 | 0.344 | 0.0855 | 0.0647 | -0.43 |
